# Laboratory results reported in PubChem BioAssay.
# Several values for one entry are separate records, joined by “and”; a condition that tells them apart may be missing. Identical values can stand only once. Inconclusive results are not listed. Activity calls are given as the source filed them.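 How the source made its calls, unless noted: active means compounds whose cell count with miR-34 switched on is under 0.7 times the count with it off; inactive means the rest.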
# Tests used:
# [1] = stimulators of nuclear beta-catenin in C2C12, primary screen, imaging, WNT3A-conditioned medium, mouse C2C12, NPC library (AID 1117326; in the data active means nuclear beta-catenin stimulation mostly above about 4.2%, no sharp cut-off; inactive means mostly below about 10%; further: reference of the scale not given here); settings: stronger effect = higher value
# [2] = stimulators of insulin release from INS-1E, primary screen, cell-based, 5 mM glucose, NPC library (AID 1117329;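 active means compound raises insulin release from rat beta cells at 5 mM glucose, no numeric limit stated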; further: reference of the scale not given here); settings: rat INS-1E insulin secretion, at 10 µM, stronger effect = higher value
# [3] = growth inhibition of GSK3B-pretreated HCT116 cells – cell-based, CellTiter-Glo, 0.2 to 20 µM (AID 1117336;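 active means compounds lowering colon cancer cell viability after pretreatment blocking the GSK3B kinase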); settings: HCT116 viability after GSK3B inhibitor, at 20 µM, stronger effect = higher value
# [4] = inhibition of endothelial tube formation, primary screen, imaging, VEGF stimulated, CD31 staining, tube area, NPC library (AID 1117340;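 active means compound that reduces growth-factor-driven endothelial tube area in a mixed cell culture, no cutoff stated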); settings: VEGF-stimulated ADSC/ECFC co-culture, at 10 µM, stronger effect = higher value
# [5] = glucagon-like peptide 1 release enhancers, primary assay, NCI-H716 cell line, NPC library (AID 1117341;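 active means compound raises GLP1 secretion from the human gut endocrine cells, with no numeric limit stated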; further: reference of the scale not given here); settings: NCI-H716 cells, at 10 µM, stronger effect = higher value
# [6] = HCT116 colon cancer cell growth inhibition, primary screen, CellTiter-Glo luminescence, NPC library (AID 1117342;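 active means compounds that lower survival of HCT116 colon cancer cells in the luminescence readout, no numeric limit stated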); settings: at 20 µM (top of the series)
# [7] = CellTiter-Glo luminescent readout of SW480 viability loss, NPC library primary (AID 1117343;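 active means compounds that lower viability of the colon cancer cells in the luminescence readout, with no numeric limit stated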); settings: CellTiter-Glo luminescence; at 20 µM (top of the series) unless noted
# [8] = decreased DLD-1 cellular survival, CellTiter-Glo luminescent readout, NPC compound collection, primary HTS (AID 1117346;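 active means compounds that lower survival of DLD-1 colon cancer cells in the luminescence readout, no cutoff given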); settings: DLD-1 viability, CellTiter-Glo luminescence; at 20 µM (top of the series)
# [9] = growth inhibition of DIPG glioma cells, dose response, cell-based, SU-DIPG-IV, MIPE4.0, CellTiter-Glo, qHTS (AID 1347063; cut-off not given, nearly all actives have AC50 up to about 30 µM;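 further: compound exposure lasted 48 hours before the viability readout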); settings: SU-DIPG-IV viability, CellTiter-Glo ATP luminescence
# [10] = SU-DIPG-VI glioma cell viability, MIPE4.0 library, CellTiter-Glo luminescence, qHTS (AID 1347066; cut-off not given, nearly all actives have AC50 up to about 30 µM;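 further: cells exposed to compound for 48 hours before readout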); settings: CellTiter-Glo ATP luminescence
# [11] = SU-DIPG-XXV glioma cell viability, MIPE5.0 library, qHTS (AID 1347068; cut-off not given, nearly all actives have IC50 up to about 30 µM)
# [12] = sensitizers of A549 cells to miR-34 induction, primary screen, imaging, A549 dox-inducible miR-34, nuclei and caspase counts (AID 1347080); settings: A549 miR-34 inducible, Hoechst nuclei count, 48 h
# [13] = survival rescue of mitochondrial mutant cells in low glucose, primary screen, MELAS cybrids, Rieske KO mouse fibroblasts, CellTiter-Glo (AID 1508586;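 active means mean z-score across replicates of 1.96 or higher in either the MELAS or the Rieske mutant cell line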;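 further: z relative to plate mean and SD of compound and empty wells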)
# [14] = liver-stage malaria parasite growth inhibition, primary screen, cell-based, HepG2, luciferase luminescence, HepG2 viability (AID 624349; in the data active means parasite load remaining mostly below about 12%, no sharp cut-off; inactive means mostly above about 10%;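 further: 100% = mean of DMSO negative control wells on the same plate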); settings: P. berghei liver stage in HepG2, luciferase luminescence, concentration not given here; parasite load remaining: stronger effect = lower value; viability: measured here: HepG2 viability without parasites
# [15] = growth inhibition of DIPG glioma cells, dose response, cell-based, JHH-DIPG-1, MIPE4.0, CellTiter-Glo, qHTS (AID 1347062; cut-off not given, nearly all actives have AC50 up to about 27 µM); settings: JHH-DIPG-1 viability, CellTiter-Glo ATP luminescence
# [16] = viability rescue of complex I mutant cybrids, primary screen, cell-based, galactose medium, ATP luminescence (AID 1645843;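 active means z-score of at least 1.8 in each of two replicates, scored against plate mean and spread of sample wells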;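 further: positive z means more ATP and so rescue of galactose-driven cybrid death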); settings: complex I mutant cybrid cells, 72 h, stronger effect = higher value
# [17] = JHH-DIPG-1 glioma cell viability, MIPE5.0 library, CellTiter-Glo luminescence, qHTS (AID 1347067; cut-off not given, nearly all actives have AC50 up to about 26 µM;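 further: cells exposed to compound for 48 hours before readout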); settings: JHH-DIPG-1 glioma viability, CellTiter-Glo ATP luminescence
# [18] = stronger effect = lower value, cell number ratio, induced over uninduced
# [19] = measured here: relative caspase fold change +Dox/-Dox
# [20] = measured here: total cells with miR-34 induction, stronger effect = lower value
# [21] = measured here: total cells without miR-34 induction
# [22] = MELAS cybrid survival, CellTiter-Glo 48 h, stronger effect = higher value
# [23] = Rieske KO mouse fibroblast survival, CellTiter-Glo 72 h
structure (smiles),measurement,setting,value
O=C(O)c1cccc(-c2noc(-c3ccccc3F)n2)c1,nuclear beta-catenin stimulation,[1]; at 10 µM,2.5% (inactive)
same,nuclear beta-catenin stimulation,"[1]; stimulation, at 2 µM",4.8%
same,insulin secretion stimulation,[2],0% (inactive)
same,viability decrease,[3],8.8% (inactive)
same,tube area decrease,[4],-5.7% (inactive)
same,GLP1 secretion stimulation,[5],2.2% (inactive)
same,inhibition of viability,[6],15.5% (inactive)
same,viability decrease (inhibition),[7],2.3% (inactive)
same,viability decrease (inhibition),[8],-11% (inactive)
same,outcome,[9],inactive
same,outcome,[10],inactive
same,outcome,[11],inactive
same,fold change,[12]; [18],0.927 (inactive)
same,fold change,[12]; [19],0.71
same,cell count,[12]; [20],10200
same,cell count,[12]; [21],11000
same,z-score,[13]; [22],-0.357 (inactive)
same,z-score,[13]; [23],0.633
COC(=O)N[C@H](C(=O)N[C@@H](Cc1ccccc1)[C@@H](O)CN(Cc1ccc(-c2ccccn2)cc1)NC(=O)[C@@H](NC(=O)OC)C(C)(C)C)C(C)(C)C,parasite load remaining,[14],62.2% (inactive)
same,viability,[14],276%
same,nuclear beta-catenin stimulation,[1]; at 10 µM,2.9% (inactive)
same,nuclear beta-catenin stimulation,"[1]; stimulation, at 2 µM",0.8%
same,insulin secretion stimulation,[2],2.15% (inactive)
same,viability decrease,[3],-7% (inactive)
same,tube area decrease,[4],82.7% (active)
same,GLP1 secretion stimulation,[5],-0.7% (inactive)
same,inhibition of viability,[6],5.8% (inactive)
same,viability decrease (inhibition),[7],-2% (inactive)
same,viability decrease (inhibition),[8],-6.7% (inactive)
same,outcome,[15],inactive
same,outcome,[10],inactive
same,fold change,[12]; [18],0.809 (inactive)
same,fold change,[12]; [19],0.911
same,cell count,[12]; [20],8470
same,cell count,[12]; [21],10500
same,z-score,[13]; [22],-0.0891 (inactive)
same,z-score,[13]; [23],-1.39
same,z-score,[16],0.325 (inactive)
O=C(Nc1cccc2c(=O)cc(-c3nn[nH]n3)oc12)c1ccc(OCCCCc2ccccc2)cc1,parasite load remaining,[14],45% (inactive)
same,viability,[14],94.5%
same,nuclear beta-catenin stimulation,[1]; at 10 µM,0.3% (inactive)
same,nuclear beta-catenin stimulation,"[1]; stimulation, at 2 µM",-0.2%
same,insulin secretion stimulation,[2],2.85% (inactive)
same,viability decrease,[3],108% (active)
same,tube area decrease,[4],-18.5% (inactive)
same,GLP1 secretion stimulation,[5],21.5% (active)
same,inhibition of viability,[6],112% (active)
same,viability decrease (inhibition),[7],125% (active)
same,viability decrease (inhibition),[8],88.8% (active)
same,outcome,[10],inactive
same,fold change,[12]; [18],0.93 (inactive) and 0.898 (inactive)
same,fold change,[12]; [19],0.309 and 1.37
same,cell count,[12]; [20],5160 and 10700
same,cell count,[12]; [21],5550 and 12000
same,z-score,[13]; [22],0.447 (inactive) and -0.129 (inactive)
same,z-score,[13]; [23],0.183 and 0.319
same,z-score,[16],1.36 (inactive)
Cc1c(C)c2c(c(C)c1O)CCC(C)(COc1ccc(CC3SC(=O)NC3=O)cc1)O2 (centres undefined),parasite load remaining,[14],65.9% (inactive) and 36.4% (inactive)
same,viability,[14],207% and 95%
same,nuclear beta-catenin stimulation,[1]; at 10 µM,1.2% (inactive)
same,nuclear beta-catenin stimulation,"[1]; stimulation, at 2 µM",10.4%
same,insulin secretion stimulation,[2],1.4% (inactive)
same,viability decrease,[3],88.4% (active)
same,tube area decrease,[4],99.4% (active)
same,GLP1 secretion stimulation,[5],11.9% (inactive)
same,inhibition of viability,[6],55.4% (active)
same,viability decrease (inhibition),[7],110% (active)
same,viability decrease (inhibition),[8],101% (active)
same,outcome,[15],inactive
same,outcome,[10],inactive
same,outcome,[17],inactive
same,outcome,[11],inactive
same,fold change,[12]; [18],1.09 (inactive) and 0.933 (inactive) and 0.824 (inactive)
same,fold change,[12]; [19],0.891 and 4.13 and 1.35
same,cell count,[12]; [20],6090 and 11900 and 7450
same,cell count,[12]; [21],5600 and 12700 and 9040
same,z-score,[13]; [22],-0.456 (inactive) and 0.16 (inactive)
same,z-score,[13]; [23],0.0968 and -0.894
same,z-score,[16],0.175 (inactive)
